SNCA expr inhib: Primary qHTS assay for inhibitors of alpha-synuclein gene (SNCA) expression; HEK-293 SNCA-luciferase knock-in, luminescence, 24 h; Potency, µM (series often up to 57.2 µM), most hits filed as inhibitors; actives 0.17% (n = 140,000); AID 1671194, 2021; note: nearly all actives have a fitted effect of over 45% in size
IP6K1 inh: Primary qHTS assay for small molecule inhibitors of Inositol hexaphosphate kinase 1 (IP6K1) | IP6K1 kinase, ADP-Glo luminescence, 2 h; active compounds read low | Inositol hexakisphosphate kinase 1 (Homo sapiens), Q92551 | actives 0.81% (n = 140,000) | activity change, % (series mostly up to about 58 µM); in the data active = activity change below about -25%
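ADP-Glo luminescence measures ADP made by human IP6K1 during a 2 h RT reaction with ATP/IP6 (mix at 1.3 mM/130 uM); top library doses 57.5 and 19.1 uM final.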
KDM5B inh: Primary screen for KDM5B Histone Demethylases FDH-coupled qHTS. Potency, µM (series often up to 57.7 µM), actives largely listed as inhibitors. Lysine-specific demethylase 5B (Homo sapiens), Q9UGL1. KDM5B demethylase, FDH-coupled NADH fluorescence (FDH is formaldehyde dehydrogenase). actives 2.6% (n = 220,000). AID 1347165, 2019; note: nearly all actives have a fitted effect of over 70% in size
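qHTS format, multiple compound concentrations. Buffer 50 mM HEPES pH 7.5/0.01% Tween-20; 200 nM KDM5BΔAP final; 10 min compound preincubation; substrate-mix levels 12.5 µM peptide, 25 µM α-KG, 0.25 mM NAD⁺; 30 min RT; ΔRFU.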
HEK293 viab: GF-AFC viability counterscreen for inhibitors of alpha-synuclein gene (SNCA) expression | Potency, µM (top dose mostly 57.1 µM), usual class: cytotoxic | HEK-293-SNCA-luc viability, GF-AFC fluorescence, 24 h | actives 0.12% (n = 150,000); note: nearly all actives have a fitted effect of over 30% in size
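HEK-293-SNCA-luc cells (1500/well) plated 24 h, then exposed 24 h to a dilution series; GF-AFC added 30 min at 37C, fluorescence 405/540 nm; normalised to medium-only and DMSO wells, Hill fit.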
Numbers stand for hits; ! = a repeat was not active. A selection: hits, their analogues and other compounds. The true share with any hit is near 2.8%. Unless noted, calls come from the whole dose curve; as a rule, active = well fitted curve in the direction sought with a large enough effect; inconclusive = small, poorly fitted or top-dose-only effect, or another doubt; inactive = no such curve, though single readings can be large; an effect the other way counts as inactive or inconclusive.

Screening O=C(Cc1c[nH]c(=O)[nH]c1=O)NCc1cccnc1Oc1ccccc1F returned SNCA expr inhib inactive, IP6K1 inh inactive, KDM5B inh inactive and HEK293 viab inactive.
CC(CO)Nc1ncnc2c1CN(C1CCCNC1)C(=O)CN2C (stereo not drawn) was read as SNCA expr inhib inactive, IP6K1 inh inactive, KDM5B inh inconclusive and HEK293 viab inactive.
O=C(NCc1ccccn1)c1ccc2c(c1)n(Cc1cccc(F)c1)c(=O)c1ccnn12 was read as SNCA expr inhib inactive, IP6K1 inh inactive, KDM5B inh 25µM and HEK293 viab inactive.
Screening O=C(c1ccc(F)cc1)N1CCC2(C1)C(=O)N(CCc1ccccc1)c1ccccc12 (stereo not drawn) returned SNCA expr inhib inconclusive, IP6K1 inh inactive, KDM5B inh inactive and HEK293 viab inactive.
Screening COc1ccc(-c2coc3cc(OCC(=O)NCc4ccccc4Cl)ccc3c2=O)cc1OC returned KDM5B inh inactive.
`c1ccc(-c2nc(C34CC5CC(CC(C5)C3)C4)cs2)nc1` gave KDM5B inh inactive.
`O=c1c2ccccc2cnn1CN1CCN(S(=O)(=O)c2ccc(Cl)c(Cl)c2)CC1` gave KDM5B inh inactive.
`CN(C)C[C@@H]1CN(C2CCOCC2)C[C@H]1NC(=O)c1n[nH]c2ccccc12` gave SNCA expr inhib inactive, IP6K1 inh inactive, KDM5B inh 22.4µM and HEK293 viab inactive.
CCNC(=O)c1cccnc1OC1CCN(C(=O)CC)C1 (stereo not drawn) was read as SNCA expr inhib inactive, IP6K1 inh inactive, KDM5B inh inactive and HEK293 viab inactive.
For CNc1ncccc1C(=O)N[C@@H]1COCC[C@@H]1OCc1ccccc1 the results were SNCA expr inhib inactive, IP6K1 inh inactive, KDM5B inh 28µM and HEK293 viab inactive.
`CC(=O)N1CCN(c2cncc(C(=O)N3CCOCC3)n2)CC(O)C1` (stereo not drawn) gave SNCA expr inhib inactive, IP6K1 inh inactive, KDM5B inh 22µM and HEK293 viab inactive.
Cn1cnc(CN2CCNc3cc(Nc4ccccc4)ncc3C2)c1 was read as SNCA expr inhib inactive, IP6K1 inh inactive, KDM5B inh inactive and HEK293 viab inactive.
For O=C(CN(c1ccccc1F)S(=O)(=O)c1ccccc1)Nc1ccccc1C(=O)O the results were KDM5B inh inactive.
Screening CCn1nc(C(=O)Nc2c(F)c(F)c(F)c(F)c2F)c2ccccc2c1=O returned KDM5B inh inactive.
Screening COc1cccc(NC(=O)c2ccnc(-c3nnc4ccc(N(C)C)nn34)c2)c1 returned SNCA expr inhib inactive, IP6K1 inh inactive, KDM5B inh inconclusive and HEK293 viab inactive.
O=C(O)CCC(=O)N[C@H]1CCN2C(=O)c3cc(-c4cccs4)ccc3NC(=O)[C@H]12 was read as SNCA expr inhib inactive, IP6K1 inh inactive, KDM5B inh 35µM and HEK293 viab inactive.
Cc1nn(-c2ccccc2)c2c1C(C)N(C1CCN(C(=O)C(C)C)C1)C2=O (stereo not drawn) was read as IP6K1 inh inactive.
`O=C(c1cc(-c2cccc(C(F)(F)F)c2)c2nncn2n1)N1CCCC1` gave SNCA expr inhib inactive, IP6K1 inh inactive, KDM5B inh 50.1µM and HEK293 viab inactive.
`O=S(=O)(N[C@H]1CO[C@H]2[C@@H]1OC[C@@H]2Nc1nccc(-c2cccs2)n1)c1cccs1` gave SNCA expr inhib inactive, IP6K1 inh inactive, KDM5B inh 22µM and HEK293 viab inactive.
For Cc1cccc(CN(C(=O)c2ccco2)c2ccc(CC(=O)N(C)Cc3ccccc3)cc2)c1 the results were SNCA expr inhib inactive, IP6K1 inh inactive, KDM5B inh 28µM and HEK293 viab inactive.
COc1cccc(Nc2nc(-c3ccc4c(c3)CCN4S(C)(=O)=O)cs2)c1 was read as KDM5B inh inactive.
CC(C)CC(=O)NCC(=O)N1CCN(c2ccccn2)CC1 was read as SNCA expr inhib inactive, IP6K1 inh inactive, KDM5B inh 25µM and HEK293 viab inactive.
`CNC(=O)c1cc(-c2ccccc2C)cc2c1OCCN2Cc1cccnc1` gave SNCA expr inhib inactive, IP6K1 inh inactive, KDM5B inh inconclusive and HEK293 viab inactive.
Screening COc1ccc(Cl)cc1-c1ccc2c(n1)CN(CCOc1ccccc1)C(=O)CO2 returned SNCA expr inhib inactive, IP6K1 inh inactive, KDM5B inh inconclusive and HEK293 viab inactive.
`COc1cccc(CN2Cc3nc(-c4ccc(F)cc4)ccc3OCC2=O)c1` gave SNCA expr inhib inconclusive, IP6K1 inh inactive, KDM5B inh inactive and HEK293 viab inactive.
COC[C@@H]1CN(c2cnccn2)C[C@H]1C(=O)NCCc1ccccn1 was read as SNCA expr inhib inactive, IP6K1 inh inactive, KDM5B inh 20µM and HEK293 viab inactive.
CCN1/C(=C/C=C2/SC(=Nc3cccc4ncccc34)N(C)C2=O)Sc2ccccc21 was read as KDM5B inh inactive.
`Fc1cc(F)cc(Cc2nc3nccc(-c4cccs4)n3n2)c1` gave SNCA expr inhib inactive, IP6K1 inh inactive, KDM5B inh 25µM and HEK293 viab inactive.
`Cc1ccccc1CN1CCc2nc(C(=O)NCCOc3ccccc3)oc2CC1` gave SNCA expr inhib inactive, IP6K1 inh inactive, KDM5B inh 31.6µM and HEK293 viab inactive.
`CC(=O)N1CCN(C(=O)c2cc3ccccc3[nH]c2=O)CC(O)C1` (stereo not drawn) gave SNCA expr inhib inactive, IP6K1 inh inactive, KDM5B inh 28µM and HEK293 viab inactive.
Screening CN(C)C(=O)c1nc(-c2cccc(C(F)(F)F)c2)c2ccccn12 returned SNCA expr inhib inactive, IP6K1 inh inactive, KDM5B inh 35µM and HEK293 viab inactive.
C#CCNC(=O)c1cc(-c2ccccc2F)nc2c1cnn2C was read as IP6K1 inh inactive.
`CCCn1cc2c3c(cccc31)CN(C(=O)Cc1ccc(OC)cc1)CC2` gave SNCA expr inhib inactive, IP6K1 inh inactive, KDM5B inh inconclusive and HEK293 viab inactive.
For COc1ccc(Cl)cc1NC(=O)C(=O)c1c[nH]c2ccccc12 the results were KDM5B inh inactive.
For CC(=O)Nc1ccc(NC(=O)CCNc2c(-c3ccc(F)cc3)nc3cnccn23)cc1 the results were SNCA expr inhib inactive, IP6K1 inh inactive, KDM5B inh 28µM and HEK293 viab inactive.
O=C(Nc1nn(-c2cccc(F)c2)c2cccc(N3CCOCC3)c12)C1CCC1 was read as SNCA expr inhib inactive, IP6K1 inh inactive, KDM5B inh 31.6µM and HEK293 viab inactive.
For O=C(Nc1ccc(Cl)cc1)c1nc2c(o1)CCN(Cc1cccc(O)c1)CC2 the results were SNCA expr inhib inactive, IP6K1 inh inactive, KDM5B inh 31.6µM and HEK293 viab inconclusive.
`O=C1c2cc(N3CCOCC3)nc(-c3cccnc3)c2CN1c1ccccc1` gave SNCA expr inhib inactive, IP6K1 inh inactive, KDM5B inh 40µM and HEK293 viab inactive.

Screening results as filed in PubChem.
